# Values joined by “and” are separate entries in the source; they are usually repeats but may differ in a detail not shown here. Equal values may be shown once. Records with an inconclusive call do not appear. Active and inactive are the calls of the source. The calls were made as follows: active = hit-call score of the fitted dose curve at least 0.9, where 1 is the maximum; inconclusive = response in the unintended direction; inactive = score below 0.9.
# Legend:
# [1] = ATG_XTT_Cytotoxicity: Cytotoxicity Assessment in the Attagene TRANS-FACTORIAL HepG2 Assay (AID 2283584);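 as to AC50: cells exposed to compound for 24 h before reading; active means loss of viability signal versus DMSO baseline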
# How it was run: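 Viability endpoint from XTT after 24 h chemical exposure of reporter-transfected human HepG2 liver cells; signal loss fitted relative to DMSO negative control.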
# [2] = TOX21_p53_BLA_p2_viability: Viability Assessment in the Tox21 HCT-116 p53 Agonism Beta-lactamase Assay, Phase 2 (AID 2283591);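 also: compound exposure lasted 16 h at 37 °C; actives lower the ATP signal meaning cytotoxicity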
# How it was run: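 HCT-116 p53-bla cells (4000/well) rested 5 h at 37C, then received compounds in DMSO (217-fold dilution) for 16 h at 37C, 5% CO2. After the CCF4 read, CellTiter-Glo was added; ATP luminescence was read after 30 min at room temperature.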
# [3] = biological target: Cellular tumor antigen p53 (Homo sapiens) (UniProt P04637); assay: TOX21_p53_BLA_p2_ratio: Tox21 HCT-116 p53 Agonism Beta-lactamase Assay, Ratio, Phase 2 (AID 2283592)
# Chain of Cellular tumor antigen p53 (Homo sapiens) (P04637 whole entry, looked up): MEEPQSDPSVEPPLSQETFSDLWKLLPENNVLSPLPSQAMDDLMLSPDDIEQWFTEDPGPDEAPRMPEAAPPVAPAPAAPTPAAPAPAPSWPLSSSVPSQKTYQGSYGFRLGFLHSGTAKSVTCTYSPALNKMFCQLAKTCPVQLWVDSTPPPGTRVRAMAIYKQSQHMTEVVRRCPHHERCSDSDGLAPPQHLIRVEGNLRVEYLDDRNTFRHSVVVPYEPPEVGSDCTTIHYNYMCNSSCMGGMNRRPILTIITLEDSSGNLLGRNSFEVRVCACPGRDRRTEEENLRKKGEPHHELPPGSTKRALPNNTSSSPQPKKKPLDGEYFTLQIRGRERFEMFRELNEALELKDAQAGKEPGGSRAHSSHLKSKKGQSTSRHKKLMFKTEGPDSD
# How it was run: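 Gain-of-signal p53 agonism was scored from the beta-lactamase FRET ratio (460/530 nm, 405 nm excitation) in HCT116 cells treated 16 h at 37C, 5% CO2, with DMSO serving as negative control and baseline.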
# [4] = biological target: Cellular tumor antigen p53 (Homo sapiens) (UniProt P04637); assay: TOX21_p53_BLA_p3_ratio: Tox21 HCT-116 p53 Agonism Beta-lactamase Assay, Ratio, Phase 3 (AID 2283596)
# How it was run: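 HCT116 p53-bla cells (4000/well) given compound in DMSO (217-fold dilution) after 5 h, incubated 16 h at 37C. CCF4-AM substrate 2 h at room temperature; 460/530 nm emission ratio, gain fitted against DMSO.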
# [5] = TOX21_p53_BLA_p4_viability: Viability Assessment in the Tox21 HCT-116 p53 Agonism Beta-lactamase Assay, Phase 4 (AID 2283597);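 also: hits lower the luminescence signal meaning cytotoxicity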
# How it was run: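 Following a 16 h exposure at 37C, the treated HCT116 wells were first read for the FRET ratio. They were then lysed with CellTiter-Glo, and ATP luminescence was recorded after 30 min at room temperature.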
# [6] = biological target: Cellular tumor antigen p53 (Homo sapiens) (UniProt P04637); assay: TOX21_p53_BLA_p5_ratio: Tox21 HCT-116 p53 Agonism Beta-lactamase Assay, Ratio, Phase 5 (AID 2283599)
# How it was run: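 HCT-116 cells carrying a p53-inducible beta-lactamase reporter were seeded at 4000 cells/well and dosed after 5 h with compound in DMSO (217-fold dilution). After 16 h at 37C, CCF4-AM substrate was added for 2 h, and the 460/530 nm emission ratio was scored as gain-of-signal versus DMSO.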
# [7] = biological target: Cellular tumor antigen p53 (Homo sapiens) (UniProt P04637); assay: TOX21_p53_BLA_p4_ratio: Tox21 HCT-116 p53 Agonism Beta-lactamase Assay, Ratio, Phase 4 (AID 2283601)
# How it was run: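 HCT116 cells carrying an inducible beta-lactamase reporter were plated at 4000 cells/well, rested 5 h, then exposed to compounds in DMSO (217-fold dilution) for 16 h at 37C. CCF4-AM substrate was loaded 2 h at room temperature; 460/530 nm emission ratio scored gain-of-signal versus DMSO.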
# [8] = TOX21_p53_BLA_p5_viability: Viability Assessment in the Tox21 HCT-116 p53 Agonism Beta-lactamase Assay, Phase 5 (AID 2283600)
# How it was run: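 After the 460/530 nm beta-lactamase measurement, the wells received an ATP-detection luciferase reagent; signal was read 30 min later at RT. Compound treatment lasted 16 h on cells pre-incubated 5 h post-seeding.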
# [9] = TOX21_p53_BLA_p3_viability: Viability Assessment in the Tox21 HCT-116 p53 Agonism Beta-lactamase Assay, Phase 3 (AID 2283593);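 also: cells exposed to compound for 16 h before reading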
# How it was run: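 HCT-116 cells (4000/well) rested 5 h at 37C, then got DMSO compounds by pin tool (217-fold dilution) for 16 h at 37C, 5% CO2. After the bla read, CellTiter-Glo was added and luminescence read at 30 min, room temperature.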
compound,measurement,setting,value
COC(=O)c1cc(Oc2ccc(Cl)cc2Cl)ccc1[N+](=O)[O-],outcome,[1],inactive
same,outcome,[2],inactive
same,outcome,[3],inactive
same,outcome,[4],inactive
same,outcome,[5],inactive
same,outcome,[6],inactive
same,outcome,[7],inactive
O=NN1CCCCCCC1,outcome,[1],inactive
same,outcome,[2],inactive
same,outcome,[3],inactive
same,outcome,[4],inactive
same,outcome,[5],inactive
same,outcome,[6],inactive
same,outcome,[8],inactive
same,outcome,[7],inactive
C=CC(=O)OCC(COC(=O)C=C)(COC(=O)C=C)COC(=O)C=C,AC50,[1],73.8 µM (active)
same,AC50,[2],16.6 µM (active)
same,outcome,[3],inactive
same,AC50,[9],57.9 µM (active)
same,outcome,[4],inactive
same,AC50,[5],13.3 µM (active)
same,outcome,[6],inactive
same,AC50,[7],46.1 µM (active)
CCOC(=O)CC(=O)CCl,outcome,[1],inactive
same,outcome,[2],inactive
same,outcome,[3],inactive
same,outcome,[9],inactive
same,AC50,[4],77.9 µM (active)
same,outcome,[6],inactive
same,outcome,[7],inactive
Cc1ccccc1OP(=O)(Oc1ccccc1C)Oc1ccccc1C,outcome,[1],inactive
same,outcome,[2],inactive
same,outcome,[3],inactive
same,outcome,[4],inactive
same,outcome,[5],inactive
same,outcome,[6],inactive
same,outcome,[7],inactive
CC(C)(C#N)N=NC(C)(C)C#N,outcome,[1],inactive
same,outcome,[2],inactive
same,outcome,[3],inactive
same,outcome,[9],inactive
same,outcome,[4],inactive
same,outcome,[6],inactive
same,outcome,[8],inactive
same,outcome,[7],inactive
O=C(O)CC(O)(CC(=O)O)C(=O)O,outcome,[1],inactive
same,outcome,[2],inactive
same,outcome,[3],inactive
same,outcome,[9],inactive
same,outcome,[4],inactive
same,outcome,[5],inactive
same,outcome,[6],inactive
same,outcome,[8],inactive
same,outcome,[7],inactive
BrCc1ccc(Br)cc1,outcome,[1],inactive
same,outcome,[2],inactive
same,outcome,[3],inactive
same,outcome,[9],inactive
same,outcome,[6],inactive
same,outcome,[8],inactive
same,outcome,[7],inactive
CC(C)(C)c1cc([N+](=O)[O-])cc(C(C)(C)C)c1O,outcome,[1],inactive
same,AC50,[2],46.1 µM (active)
same,AC50,[3],3.81 µM (active)
same,outcome,[9],inactive
same,AC50,[4],4.47 µM (active)
same,AC50,[5],46.1 µM (active)
same,outcome,[6],inactive
same,outcome,[8],inactive
same,AC50,[7],46.1 µM (active)
Cc1cc(SCc2sc(-c3ccc(C(F)(F)F)c(F)c3)nc2C)ccc1OCC(=O)O,outcome,[1],inactive
same,AC50,[2],15.2 µM (active)
same,AC50,[3],54.1 µM (active)
same,AC50,[4],48.2 µM (active)
same,AC50,[5],11.9 µM (active)
same,AC50,[6],70.2 µM (active)
same,AC50,[7],54.2 µM (active)
O=C(NC(=O)c1c(F)cccc1F)Nc1cc(Cl)c(Oc2ncc(C(F)(F)F)cc2Cl)c(Cl)c1,outcome,[1],inactive
same,outcome,[2],inactive
same,AC50,[3],6.18 µM (active)
same,outcome,[4],inactive
same,AC50,[5],4.06 µM (active)
same,AC50,[6],13.7 µM (active)
same,outcome,[8],inactive
same,AC50,[7],15.6 µM (active)
Cc1cc(Cl)ccc1OCCCC(=O)O,outcome,[1],inactive
same,outcome,[2],inactive
same,outcome,[3],inactive
same,outcome,[4],inactive
same,outcome,[5],inactive
same,outcome,[6],inactive
same,outcome,[7],inactive
CC(C)[C@H](C(=O)OC(C#N)c1cccc(Oc2ccccc2)c1)c1ccc(OC(F)F)cc1 (stereo partly drawn),outcome,[1],inactive
same,outcome,[2],inactive
same,outcome,[3],inactive
same,outcome,[4],inactive
same,outcome,[5],inactive
same,outcome,[6],inactive
same,outcome,[8],inactive
same,outcome,[7],inactive
CCOC(=O)OC1=C(c2cc(C)ccc2C)C(=O)NC12CCC(OC)CC2 (stereo not drawn),outcome,[1],inactive
same,outcome,[2],inactive
same,AC50,[3],46.1 µM (active)
same,outcome,[9],inactive
same,AC50,[4],52.6 µM (active)
same,outcome,[5],inactive
same,AC50,[6],26.3 µM (active)
same,outcome,[8],inactive
same,AC50,[7],54.7 µM (active)
CCCCCCCCCCCCCl,outcome,[1],inactive
same,outcome,[2],inactive
same,outcome,[3],inactive
same,outcome,[9],inactive
same,outcome,[4],inactive
same,outcome,[5],inactive
same,outcome,[7],inactive
O=C(CCl)Nc1ccccc1,outcome,[1],inactive
same,outcome,[2],inactive
same,outcome,[3],inactive
same,outcome,[9],inactive
same,outcome,[4],inactive
same,outcome,[5],inactive
same,outcome,[6],inactive
same,outcome,[7],inactive
Cc1cccc(C)c1NC(=O)CN1CCCC1=O,outcome,[1],inactive
same,outcome,[2],inactive
same,outcome,[3],inactive
same,outcome,[9],inactive
same,outcome,[4],inactive
same,outcome,[5],inactive
same,outcome,[6],inactive
same,outcome,[8],inactive
same,outcome,[7],inactive
CCCCOC(C)=O,outcome,[1],inactive
same,outcome,[2],inactive
same,outcome,[3],inactive
same,outcome,[9],inactive
same,outcome,[4],inactive
same,outcome,[7],inactive
CCOC(=O)C(SP(=S)(OC)OC)c1ccccc1 (stereo not drawn),outcome,[1],inactive
same,outcome,[2],inactive
same,outcome,[3],inactive
same,outcome,[9],inactive
same,outcome,[4],inactive
same,outcome,[6],inactive
same,outcome,[7],inactive
CCOP(=S)(OCC)O/N=C(\C#N)c1ccccc1,outcome,[1],inactive
same,outcome,[2],inactive
same,outcome,[3],inactive
same,outcome,[4],inactive
same,outcome,[5],inactive
same,outcome,[6],inactive
same,outcome,[7],inactive
O=S1OC[C@@H]2[C@H](CO1)[C@]1(Cl)C(Cl)=C(Cl)[C@@]2(Cl)C1(Cl)Cl (stereo partly drawn),outcome,[1],inactive
same,AC50,[2],67.1 µM (active)
same,outcome,[3],inactive
same,outcome,[4],inactive
same,AC50,[5],83.6 µM (active)
same,outcome,[6],inactive
same,outcome,[8],inactive
same,outcome,[7],inactive
CC(C)CC(C)(c1ccc(O)cc1)c1ccc(O)cc1,AC50,[1],25.9 µM (active)
same,AC50,[2],23.7 µM (active) and 75.4 µM (active)
same,AC50,[3],41.7 µM (active) and 71.7 µM (active)
same,AC50,[4],45.2 µM (active) and 86.9 µM (active)
same,AC50,[5],18.6 µM (active) and 46.2 µM (active)
same,AC50,[6],84.6 µM (active) and 86.8 µM (active)
same,AC50,[7],40.9 µM (active) and 55 µM (active)

# Source: PubChem BioAssay (EPA / NIEHS)
